Sampled rows, rich in hits. Any-hit rate of the full collection: about 5.7%.
BAZ2B inh = inhibitors of human BAZ2B bromodomain; AID 504333; hit rate 4.4% among 360,000; Q9UIF8; Potency, µM (top dose mostly 114 µM), for inactives: at the top dose activity change, negative = inhibition, actives largely listed as inhibitors; AlphaScreen BAZ2B-H3K14Ac peptide displacement; also: potency is read from the fitted curve at half-maximal effect; % is scaled to controls: 0 for no effect and ±100 for the full control effect; nearly all actives have a fitted effect of over 60% in size
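Protein-peptide AlphaScreen: BAZ2B 50 nM, b-H3K14Ac 50 nM, 1x PBS pH 7.4 + 0.01% Tween-20. Preincubation 30 min RT; cpd 30 min RT (top 110 uM); beads 20 min RT, light-protected.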
PI5P4Ka inh = blocks human PI5P4K alpha kinase activity; P48426; PI5P4Kalpha enzyme, ADP-Glo luminescence, 60 min; active compounds read low; max response, %; hit rate 1.2% among 330,000; AID 652105; active = max response of -50% or lower; inconclusive = between -30% and -50%; inactive = -30% or higher; also: value at the top dose of about 77 µM; % is scaled to controls: 0 for no effect and ±100 for the full control effect
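Reactions run in 0.038 M HEPES pH 7.4, 0.28 mM EGTA, 0.1% CHAPS and 5% DMSO, with PI5P4Kalpha, substrate, compound and 5 microM ATP final, one hour at room temperature. Readout is ADP-Glo luminescence.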
JMJD2E inh = JMJD2E (human) inhibition | Potency, µM (highest dose often 57.1 µM), for inactives: at the top dose activity change, negative = inhibition, actives largely listed as inhibitors | B2RXH2 | hit rate 1.6% among 230,000 | JMJD2E catalytic domain, FDH-coupled NADH fluorescence (FDH is formaldehyde dehydrogenase); active = well fitted inhibition curve with a large enough effect, not every such curve was filed as active; inconclusive = small, poorly fitted or top-dose-only effect, or another doubt; inactive = no such curve, though single readings can be large or run the other way;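 also: potency is read from the fitted curve at half-maximal effect; 0% = wells with enzyme and -100% = buffer wells without enzyme; nearly all actives have a fitted effect of over 50% in size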
Target sequence (B2RXH2 1-337 limits assumed): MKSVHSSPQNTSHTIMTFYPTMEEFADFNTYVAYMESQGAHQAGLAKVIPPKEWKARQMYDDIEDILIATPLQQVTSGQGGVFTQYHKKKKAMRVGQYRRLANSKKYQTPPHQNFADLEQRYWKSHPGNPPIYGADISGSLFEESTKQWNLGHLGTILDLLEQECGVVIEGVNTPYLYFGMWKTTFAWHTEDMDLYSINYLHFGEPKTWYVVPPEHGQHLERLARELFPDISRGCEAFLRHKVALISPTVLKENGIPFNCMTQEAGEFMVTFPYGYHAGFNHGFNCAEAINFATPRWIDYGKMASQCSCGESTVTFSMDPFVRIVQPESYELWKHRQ
HP1b binding inh = HP1-beta chromodomain-methylated histone interaction inhibition; hit rate 0.56% among 390,000; AlphaScreen HP1-beta / biotin-H3K9me3 peptide binding; P83916; AID 540317; Potency, µM (series often up to 114 µM), for the others: at the top dose activity change, negative = inhibition, usual class: inhibitors; also: potency is read from the fitted curve at half-maximal effect; nearly all actives have a fitted effect of over 70% in size
Target sequence (P83916 whole entry, looked up): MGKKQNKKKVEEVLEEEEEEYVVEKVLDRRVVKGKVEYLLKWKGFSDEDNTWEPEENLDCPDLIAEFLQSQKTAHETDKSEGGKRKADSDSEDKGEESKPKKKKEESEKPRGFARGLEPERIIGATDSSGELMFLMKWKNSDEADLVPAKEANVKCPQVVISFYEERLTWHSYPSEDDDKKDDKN
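HP1-beta protein (50 nM final) preincubated 30 min at room temperature with biotinylated H3(1-18)K9me3 peptide (50 nM) in PBS pH 7.4, 0.01% Tween-20, then compound added for 30 min. AlphaScreen streptavidin donor/nickel chelate acceptor beads (10 ug/mL final), 30 min dark, luminescence read.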
L3MBTL1 block = blocks human L3MBTL1; AlphaScreen L3MBTL1–H3K9me1 peptide binding; Potency, µM (series often up to 57.1 µM), inactives show top-dose activity, negative = inhibition, usual class: inhibitors; hit rate 0.66% among 230,000; also: potency is read from the fitted curve at half-maximal effect; % is scaled to controls: 0 for no effect and ±100 for the full control effect; nearly all actives have a fitted effect of over 60% in size
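L3MBTL1 (50 nM) pre-complexed 30 min with biotinylated H3(1-15)K9me1 peptide (75 nM), then compounds added for 30 min at room temperature; AlphaScreen streptavidin donor/nickel chelate acceptor beads (10 ug/mL final) read after 30 min dark incubation.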
JMJD2A Tudor inh = JMJD2A Tudor domain (human) inhibition. O75164. AlphaScreen JMJD2A-Tudor / H3K4me3 peptide binding. Potency, µM (highest dose often 114 µM), without a hit: at the top dose activity change, negative = inhibition, actives largely listed as inhibitors. hit rate 4.4% among 390,000. AID 504339; also: potency is read from the fitted curve at half-maximal effect; % is scaled to controls: 0 for no effect and ±100 for the full control effect; nearly all actives have a fitted effect of over 50% in size
Numbers without * were called inactive; ? = inconclusive; . = no result shown; ! = a repeat was not active; [ ] = dose if it differs, or a comment. Unless noted, calls follow the shape of the dose curve; as a rule, active = well fitted inhibition curve with a large enough effect; inconclusive = small, poorly fitted or top-dose-only effect; inactive = no such curve, though single readings can be large or run the other way.

SMILES | BAZ2B inh | PI5P4Ka inh | JMJD2E inh | HP1b binding inh | L3MBTL1 block | JMJD2A Tudor inh
O=c1cc(-c2ccc(O)c(O)c2)oc2cc(O)c([C@@H]3O[C@H](CO)[C@@H](O)[C@H](O)[C@H]3O)c(O)c12 | . | -5 | . | 11% | ? | 32µM*!
Nc1ccc(S(=O)(=O)N2CCN(S(=O)(=O)c3c(F)cccc3F)CC2)cc1 | . | . | . | . | . | 89µM*
O=[N+]([O-])c1cc(C(F)(F)F)ccc1NC1CCN(Cc2ccccc2)CC1 | 25µM* | 13 | 8% | 50µM* | . | 35µM*
Cc1cc2c(s1)c1cnn(Cc3cccc(C(F)(F)F)c3F)c(=O)c1n2C | . | . | . | . | . | -28%
CN(C)c1ccc(CNC(=O)CN2CCSc3ccc(S(=O)(=O)N(C)C)cc32)cc1 | 40µM* | . | . | -16%[57 µM] | . | 45µM*
COc1ccc(Cl)cc1NC(=O)CN(C)S(=O)(=O)c1ccc2c(c1)CCCN2C(C)=O | 3% | . | . | 26%[57 µM] | . | -11%
S=c1[nH]nc(COc2ccccc2)n1/N=C/c1cccc(Cl)c1Cl | -19% | -4 | . | -6% | . | ?
COc1cc(OC)c(NS(=O)(=O)c2ccc3c(c2)NC(=O)CO3)cc1Cl | -15% | -15 | . | 6% | . | 16µM*
CC(C)(C)OC(=O)N1CCC(c2c(C(=O)N3CCN(C(=O)c4ccco4)CC3)cnn2-c2ccc(F)cc2F)CC1 | -4% | 9 | . | 28% | . | -17%
COc1ccc(-c2csc(NC(=O)Cc3ccccc3)n2)cc1OC | 1% | 1 | . | 17% | . | -15%
Cc1nc(N)sc1N=Nc1ccc(Br)cc1 | 25µM* | . | 0% | -33% | . | ?
O=[N+]([O-])c1cc(Cl)ccc1N1CCN(c2ccccc2O)CC1 | 14µM* | 8 | -24% | ? | . | 40µM*
Clc1cccc(Cl)c1OCCCCN1CCCCC1 | 79µM* | -3 | . | ? | -5% | 20µM*
COc1ccc(C(=O)NCC(c2cccnc2)N2CCN(c3ccc(F)cc3)CC2)cc1 (stereo unspecified) | ? | . | . | -9% | . | -35%
CCOc1ccccc1CNC(=O)c1[nH]c2ccccc2c1Sc1ccccc1 | -26% | . | . | -3% | . | -28%
O=C1c2ccccc2C(=O)C12OC2c1cccc2ccccc12 (stereo unspecified) | 1% | -17 | ? | 12% | 14µM* | -24%
CN(Cc1cccc(F)c1)C(=O)CNS(=O)(=O)c1ccc2ccccc2c1 | 5% | -9 | . | 23% | . | -5%
COc1ccc(C2C(C#N)=C(N)OC3=C2C(=O)CC(C)(C)C3)cc1 (stereo unspecified) | -10% | -5 | -22% | 40% | -6% | 12%
Cc1cccc(C)c1-n1nnnc1C1c2ccccc2C(=O)N1CCOc1ccccc1 (stereo unspecified) | . | 6 | . | . | . | .
Oc1c(C(c2ccccn2)N2CCC(Cc3ccccc3)CC2)cc(Cl)c2cccnc12 (stereo unspecified) | 50µM* | ? | ? | ? | . | 50µM*
CC1CCN(C(c2ccc(N(C)C)cc2)c2nnnn2Cc2ccccc2)CC1 (stereo unspecified) | 18µM* | 2 | 3% | ? | -4% | 50µM*
CCOc1ccc(OCC)c(NC(=O)c2cc(S(=O)(=O)N3CCCC3)cn2C)c1 | -5% | . | . | 15% | . | -21%
COc1cc(-c2nnc3sc(Cc4ccc(Cl)cc4)nn23)cc(OC)c1OC | . | -19 | . | -17% | . | -20%
Cc1ccc(N=Nc2[nH]c3ccccc3c2O)cc1 | 56µM* | 0 | -4% | 32% | -10% | ?
O=C(CC(=O)c1ccncc1)c1ccccc1 | . | 10 | . | 7% | . | 32µM*
SMILES | BAZ2B inh | PI5P4Ka inh | JMJD2E inh | HP1b binding inh | L3MBTL1 block | JMJD2A Tudor inh
Cc1ccc2c(c1)c1c(n2CC(O)Cn2nc(C)c(Br)c2C)CCCC1 (stereo unspecified) | ? | -24 | 8% | -18% | . | ?
OC(COCC1COc2ccccc2O1)CN1CCN(c2ccccn2)CC1 (stereo unspecified) | -8% | -2 | -8% | 31% | 4% | 45µM*!
O=C(Nc1ccc(Cl)cc1F)c1ccc2c(c1)C(=O)N(Cc1ccncc1)C2=O | . | -1 | . | -6% | 2% | -8%
C=CCSC1=N/C(=C\C=C\c2ccco2)C(=O)S1 | 10µM* | -63* | ? | 40µM* | 2.8µM* | 45µM*
O=C(N/N=C/c1cc(Cl)ccc1O)c1ccccc1Br | ? | 4 | 11µM* | 23% | . | 79µM*
Cc1ccc(Cl)cc1NC(=O)Cn1c(=O)n(CCC(=O)NCc2ccc3c(c2)OCO3)c(=O)c2sccc21 | ? | . | . | 12% | . | -15%
CCCc1nn2c(=O)cc(COC(=O)C3CCCCC3)nc2s1 | -22% | . | . | -31% | . | -19%
CCCCOCCCNCc1cccn1CCN1CCOCC1 | -36% | -4 | . | -24% | -1% | 7.9µM*
COc1ccc(CCNC(=O)C(C)n2c(=O)cc(-c3ccccc3)c3c(C)nn(C)c32)cc1OC (stereo unspecified) | -18% | . | . | ? | . | -24%
O=C(CCCN1C(=O)/C(=C/c2ccccc2OC(F)F)SC1=S)Nc1cccnc1 | . | -3 | . | -23% | -24% | 18µM*
CCCCCNC(=O)C(c1cccc2ccccc12)n1c(=O)c(-c2ccco2)nc2ccccc21 (stereo unspecified) | . | -57* | . | . | . | .
CCOC(=O)c1cc(-c2ccc(/C=C3/C(=O)N(c4ccc(C(=O)O)cc4)N=C3C)o2)ccc1Cl | 18µM* | -25 | . | ? | . | 14µM*
N#Cc1c(/N=C/c2ccc(-c3ccc(C(=O)O)c(Cl)c3)o2)sc2c1CCCC2 | ? | -14 | . | ? | -6% | ?
Cc1cc(C(=O)CSc2nnnn2C)c(C)n1-c1ccc2c(c1)OCCO2 | ? | . | -5% | -20% | . | ?
O=C(Nc1ccccc1[N+](=O)[O-])c1nc[nH]c1C(=O)NCCO | 56µM* | -3 | -1% | 34% | 3% | ?
c1ccc2c(-c3ccc(OCCN4CCCCC4)cc3)c(-c3ccsc3)sc2c1 | . | -1 | . | -7% | -8% | 40µM*
CCN(CC)S(=O)(=O)c1ccc(C(=O)Nn2cnnc2)cc1 | 1% | 3 | . | 50% | . | -7%
CC(=O)CCc1ccc(OCC(O)CNC2CCCc3ccccc32)cc1 (stereo unspecified) | ? | 2 | ? | -42% | 10% | 3.5µM*
Cn1c2c(c3ccccc31)CCN(CCCCN1CCN(c3ccccc3)CC1)C2=O | . | 12 | . | ? | . | 50µM*
CCOC(=O)N1CCN(Cc2cc(Cl)c3cccnc3c2O)CC1 | 10µM* | 0 | -3% | 6% | -89% | 22µM*
COc1ccc(OC)c(NC(=O)c2cccn2-c2nnc(N3CCCCC3)s2)c1 | -33% | . | . | -8% | . | -34%
CN(CC(=O)Nc1cccc(F)c1)C(=O)CN1C(=O)NC2(CCCC2)C1=O | 8% | 0 | . | 32% | 3% | -7%

Compound activity as filed in PubChem BioAssay.
